tim23-1 inh: tim23-1 yeast growth inhibition; S. cerevisiae tim23-1 growth, BacTiter-Glo luminescence, 24 h; inhibition, % at 20 µM; 330,000 tested, 1.3% active; AID 463212;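 active = growth inhibition of the mutant yeast at or above 50%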;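 also: temperature-sensitive mutant grown at 25 °C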
tim10-1 inh: growth inhibitors of tim10-1 mutant yeast; inhibition, % at 20 µM; AID 463190; S. cerevisiae tim10-1 ts strain growth, BacTiter-Glo, 24 h; 330,000 tested, 2.2% active;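 active = inhibition of at least 40%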;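 also: mutant grown at 25 °C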
NALP3 yeast inh: NALP3 inhibition in yeast | Yeast reconstituted NLRP3/ASC/caspase-1, beta-gal luminescence, 24 h | inhibition, % at 10 µM | 330,000 tested, 0.39% active | AID 2825;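 active = inhibition of 50% or more; inactive = inhibition below 50%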
TIM10 inh: TIM10 yeast growth inhibition | S. cerevisiae TIM10 strain growth, BacTiter-Glo luminescence, 24 h | inhibition, % at 10 µM | 330,000 tested, 1.4% active;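 active = inhibition of 40% or more at the single tested concentration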;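 also: wild-type TIM10 isogenic control strain grown at permissive 25 °C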
NALP1 yeast inh: blocks the NALP1 inflammasome reconstituted in yeast | S. cerevisiae NALP1/ASC/caspase-1 growth, X-gal OD620, 72 h | inhibition, % at 10 µM | 280,000 tested, 0.61% active; in the data active = inhibition mostly above about 24%, no sharp cut-off; inactive = mostly below about 32%
tim10-1 conf: confirmation of tim10-1 mutant yeast growth inhibitors; inhibition, % at 20 µM; 7,400 tested, 56% active; S. cerevisiae tim10-1 ts strain growth, BacTiter-Glo, 24 h; shares compounds with tim10-1 inh; AID 463213;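 active = inhibition of yeast growth at or above a set limit in either of two repeat tests at 20 µM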;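 also: tim10-1 mutant grown at permissive 25 °C to find synthetic lethal compounds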
tim10 confirm: confirmation of TIM10 yeast growth inhibitors | inhibition, % at 10 µM | AID 463215 | S. cerevisiae tim10 strain growth, BacTiter-Glo luminescence, 24 h | 4,600 tested, 63% active | shares compounds with TIM10 inh;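 active = inhibition of yeast growth at or above a set limit in either of two replicates at 10 µM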; also: this counterscreen used the strain with wild-type TIM10
tim23-1 confirm: tim23-1 yeast growth inhibition, confirmed; inhibition, % at 20 µM; 4,400 tested, 83% active; S. cerevisiae tim23-1 growth, BacTiter-Glo luminescence, 24 h; shares compounds with tim23-1 inh;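 active = inhibition above about 39% in either of two replicate wells at 20 µM, limit read from the data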;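 also: temperature-sensitive tim23-1 mutant grown at 25 °C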
Of the large screens only hits and unclear results are named; the others gave an inactive call (follow-up assays come after a bar, where shown). Sampled rows, rich in hits. Any-hit rate of the full collection: about 4%.

CCSc1sccc1C1C(C#N)=C(N)N(c2cccnc2)C2=C1C(=O)CC(C)(C)C2 (stereo not given)	none
N#Cc1ccc(C#Cc2ccc3oc4ccccc4c(=O)c3c2)cc1	none (no result: NALP1 yeast inh)
O=C(CCCN1C(=O)c2cccnc2C1=O)Nc1ccc(Br)cc1	none
Cc1ccc(S(=O)(=O)CC#CCOC(=O)c2ccc([N+](=O)[O-])cc2)cc1	tim23-1 inh 76, tim10-1 inh 60 | tim10-1 conf 47 | tim23-1 confirm 81
Clc1ncnc2scc(C3COc4ccccc4O3)c12 (stereo not given)	tim23-1 inh 52, tim10-1 inh 53 | tim10-1 conf inactive | tim23-1 confirm inactive
O=C(Nc1ccc(Oc2ccc(Cl)cc2)c(Cl)c1)c1cc(I)cc(I)c1O	tim23-1 inh 59, tim10-1 inh 54 | tim10-1 conf 52 | tim23-1 confirm 60
COC(=O)c1cc(S(=O)(=O)N2CCN(c3ccccc3)CC2)c[nH]1	none
Cc1ccc(NC(=O)Cn2cccc2)cc1	none
Cc1ccc(-c2nc(N/N=C/c3ccncc3)c3ccccc3n2)cc1	tim23-1 inh 76, tim10-1 inh 74, TIM10 inh 60 | tim10-1 conf 69 | tim10 confirm 60 | tim23-1 confirm 81
O=S(=O)(c1ccccc1)N1CCN(c2ccnc3cc(Cl)ccc23)CC1	tim23-1 inh 63.3, tim10-1 inh 58.5 | tim10-1 conf 52.9 | tim23-1 confirm 65.7
CC(=O)Nc1ccc(NC(=O)COC(=O)/C(=C/c2ccccc2)n2nnnc2C)cc1	none
Cc1nn2c(NCc3ccccn3)cc(C(C)C)nc2c1-c1ccccc1	tim23-1 inh 60, tim10-1 inh 45, TIM10 inh 64 | tim10-1 conf 49 | tim10 confirm 68 | tim23-1 confirm 61
Nc1ccc(Oc2ccc3nc(-c4ccccc4)c(-c4ccccc4)nc3c2)cc1	none
COc1ccc(-c2ccc(NC(=O)c3ccco3)cc2)nn1	tim23-1 inh 57, tim10-1 inh 47, TIM10 inh 46 (no result: NALP1 yeast inh) | tim10-1 conf inactive | tim10 confirm inactive | tim23-1 confirm 51
Cc1nnc(N)s1	none
CC1=NOC(=O)/C1=C\c1ccc(-c2ccc(Br)cc2)o1	none (no result: tim23-1 inh, tim10-1 inh, NALP3 yeast inh, TIM10 inh)
Cc1ccc2[nH]c(O)c(N=NC(=O)C(C)n3cnc4ccccc4c3=O)c2c1 (stereo not given)	none
Cc1ccc(/C(N)=N/OC(=O)c2cccs2)cc1	tim23-1 inh 73.2, tim10-1 inh 47.8, TIM10 inh 80.3 | tim10-1 conf 60.1 | tim10 confirm 88.1 | tim23-1 confirm inactive
COC(=O)C1=C(C)OC(N)=C(C#N)C1c1cc2cccc(C)c2nc1Cl (stereo not given)	tim23-1 inh 64, tim10-1 inh 44 | tim10-1 conf inactive | tim23-1 confirm 58
C(=N\c1nccs1)/c1cccnc1	none
COc1ccc([N+](=O)[O-])c(S(=O)(=O)c2ccccc2)n1	tim23-1 inh 76.8, tim10-1 inh 49.6 | tim10-1 conf 46.5 | tim23-1 confirm 47.0
NC(=O)C1=NOC(CNc2ncc(C(F)(F)F)cc2Cl)C1 (stereo not given)	none
O=C(Oc1ccc(Br)cc1C(=S)N1CCOCC1)c1ccc([N+](=O)[O-])cc1[N+](=O)[O-]	tim23-1 inh 67, tim10-1 inh 71, TIM10 inh 68 | tim10-1 conf 77 | tim10 confirm 78 | tim23-1 confirm 84
NS(=O)(=O)c1ccc(CCNC(=O)CNC(=O)c2ccc(Oc3ccccc3)cc2)cc1	none
Oc1c(Br)cc(Br)cc1/C=N/c1nccs1	tim23-1 inh 75, tim10-1 inh 46 (no result: NALP1 yeast inh) | tim10-1 conf 34 | tim23-1 confirm 90
Cc1cccc(NC(=S)NC(=O)c2ccc(Br)o2)c1C	none
CC(C)OC(=O)c1ccc(N)cc1	none
O=C(CCNC(=O)C1CCN(S(=O)(=O)c2ccc(F)cc2)CC1)NCc1ccccc1	none
CCc1nnc(SCC(=O)N2CCCC(N3CCN(c4ccccc4C)CC3)C2)o1 (stereo not given)	none
